# Sampled rows, rich in hits. Any-hit rate of the full collection: about 2.8%.
# Giardia kill – Giardia lamblia killing | 340,000 tested, 0.15% active | Giardia lamblia trophozoite viability | activity change, % at 7.66 µM, hits read low; in the data active = activity change below about -80%; inconclusive = between about -30% and that limit;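 also: parasites exposed to compound for two days anaerobically before the ATP read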
#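 Giardia lamblia trophozoites (100 cells/well) were incubated with compounds for 48 h at 37 deg C under anaerobic conditions. Viability was read as ATP content by one-step luminescence after 15-30 min at room temperature.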
# D3 ag – D3 dopamine receptor (human) agonism | P35462 | D3R DiscoveRx beta-arrestin cells, luminescence, 90 min | max activation, % | 410,000 tested, 0.58% active | AID 652048; in the data active = max activation above about 30%
#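 Agonist mode: compounds and dopamine controls were applied to plated cells for 90 min at 37 degrees C after an overnight attachment at 1500 cells/well. Luminescent read-out followed 30 - 60 minutes at room temperature with DiscoveRx detection reagent.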
# B2AR arrestin – recruits beta-arrestin to the human beta2-adrenergic receptor. P07550. Potency, µM (titrated, usually from 46.1 µM), hits mostly activators. beta-arrestin recruitment to beta2AR, cell-based reporter. 330,000 tested, 0.02% active; active = well fitted activation curve with a large enough effect; inconclusive = small, poorly fitted or top-dose-only effect; also: nearly all actives have a fitted effect of over 65% in size
# Target sequence (P07550 whole entry, looked up): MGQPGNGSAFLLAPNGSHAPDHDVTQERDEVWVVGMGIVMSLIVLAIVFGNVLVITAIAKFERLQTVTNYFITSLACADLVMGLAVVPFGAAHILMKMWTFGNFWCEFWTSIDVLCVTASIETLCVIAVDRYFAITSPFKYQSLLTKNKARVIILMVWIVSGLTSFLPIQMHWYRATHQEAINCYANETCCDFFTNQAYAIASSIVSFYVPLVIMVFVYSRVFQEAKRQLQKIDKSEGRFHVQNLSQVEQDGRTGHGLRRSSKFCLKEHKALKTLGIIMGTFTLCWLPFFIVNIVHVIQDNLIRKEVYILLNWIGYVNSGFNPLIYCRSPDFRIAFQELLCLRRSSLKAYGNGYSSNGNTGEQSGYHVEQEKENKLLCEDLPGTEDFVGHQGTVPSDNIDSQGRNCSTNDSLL
# DRD3 antagonist – antagonists of human D3 dopamine receptor; max response, negative = inhibition, %; AID 652054; D3R cells, DiscoveRx beta-arrestin luminescence, antagonist mode; hits give low values; 360,000 tested, 2.5% active; P35462; in the data active = max response below about -50%; inconclusive = no clear call, values can overlap the other calls
#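 Cells expressing the human receptor were seeded at 1500 cells/well, incubated overnight at 37 degrees C in 5% CO2, then exposed to library compounds with dopamine controls for 90 minutes at 37 degrees C before luminescent detection.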
# Numbers stand for hits; . = inactive; ? = inconclusive; / = no result shown.
SMILES,Giardia kill,D3 ag,B2AR arrestin,DRD3 antagonist
COc1ccc(N2CCN(C(c3ccccc3OC)c3nnnn3C3CCCC3)CC2)cc1 (stereo not drawn),.,.,.,.
Cc1n[nH]c2ccc(Br)cc2c1=O,/,.,/,.
COc1cc(OC)c(NC(=O)c2nnn(Cc3ccc(C)cc3)c2N)cc1Cl,/,.,/,/
CC1(C)CC(=O)c2sc(NC(=O)c3cccs3)nc2C1,-95.7,.,.,.
C[C@@H]1C(=O)N(S(=O)(=O)c2ccccc2[N+](=O)[O-])[C@H]1c1ccc(-c2ccccc2)cc1,.,/,/,/
c1ccc(Cn2ccnc2SCc2nnc(-c3ccccc3)o2)cc1,.,32,/,.
O=C(NCc1ccc(-c2csnn2)cc1)c1cccs1,.,.,.,-51
Cc1oc(-c2cccs2)nc1CN1CCN(CC(C)C)C(CCO)C1 (stereo not drawn),.,.,.,.
O=C(Nc1cccc(C(=O)OCc2cc(=O)n3nc(C4CC4)sc3n2)c1)c1cccc(F)c1,/,.,/,/
CCC1CCCN1Cn1cnc2c([nH]c3ccc(OC)cc32)c1=O (stereo not drawn),.,.,.,-73
Cc1[nH]c2ccccc2c1/C=N/NC(=O)c1cc(C(C)(C)C)[nH]n1,.,.,.,-59
c1coc(Cn2nnnc2CN2CCN(C3CCCC3)CC2)c1,.,.,.,-69
O=C(O)c1cc(N=Nc2c(O)ccc3ccccc23)cc(C(=O)O)c1,.,.,.,.
COc1ccc(C(=O)Nc2sc3c(c2C#N)CCN(C(C)=O)C3)cc1,.,.,.,.
CCOC(=O)C(CC)Sc1ccc2nnc(CCNS(=O)(=O)c3ccc(C)cc3)n2n1 (stereo not drawn),/,.,/,/
Cc1cc(=O)n2[nH]c(NC(=O)c3cccc(Cl)c3)nc2n1,/,.,/,/
CCc1nnc(NS(=O)(=O)c2ccc(Nc3ccc([N+](=O)[O-])c4nonc34)cc2)s1,.,.,.,-63.5
CCCNC(=O)C1(C)CCCN(Cc2ccc(Cl)cc2)C1 (stereo not drawn),/,.,/,.
Cc1ccc(C(C)C)cc1OCC(=O)N/N=C/c1ccc2c(c1)OCCO2,.,48,.,.
COc1ccc(N=c2nc(-c3ccc(C)cc3)n(-c3ccccc3)s2)cc1,.,/,/,/
O=C(CN(C1CCCCC1)S(=O)(=O)c1ccc(F)cc1)NCC1CCCO1 (stereo not drawn),-84,.,/,?
COc1ccc(C(CCN2CCCC(C)C2)c2c(OC)cc(OC)c3c(-c4ccccc4)cc(=O)oc23)cc1 (stereo not drawn),.,.,.,-53
CCS(=O)(=O)c1c(S(=O)(=O)CC)c2cc(C(C)(C)C)ccn2c1C(=O)c1ccc(F)cc1,/,.,/,/
CCN(CC)C(=O)Nc1ccc(C(=O)OC)cc1,.,.,.,-69
CCCN1CCC(=O)N([C@H](COc2ccccc2)CC(C)C)CC1,.,.,.,-57.6
SMILES,Giardia kill,D3 ag,B2AR arrestin,DRD3 antagonist
Cc1ccnc2c1ccc1c(C)ccnc12,.,.,.,-100
CC1COc2c(N3CCN(C)CC3)c(F)cc3c(=O)c(C(=O)O)cn1c23 (stereo not drawn),.,.,.,-100
CC(=O)c1ccc(-c2ccc(C3C4C=CCCC4(C)C(=O)N3Cc3ccccc3)c(F)c2)cc1 (stereo not drawn),.,/,/,/
CC(C)c1ccccc1OCC(=O)N(C)CC(=O)Nc1ccc(F)cc1,.,.,.,-58
O=C(NCCc1ccc(Cl)cc1)C1CCN(c2ncnc3c2nc2n3CCCCC2)CC1,/,.,/,/
Cc1ccc(Cl)cc1NC(=O)CCc1c(C)nc2c3cccnc3nn2c1C,/,.,/,/
CCOC(=O)c1ccc(S(=O)(=O)N2CCN(c3nc(-c4ccccc4)nc4ccccc34)CC2)cc1,.,/,/,/
CCOc1ccc(Nc2oc(-c3ccc(COc4ccccc4C)o3)nc2C#N)cc1,/,.,/,/
Cc1cc(C)nc(SCc2nc3ncccn3c2Br)n1,.,.,.,-52
Cc1cc(F)ccc1-c1cc(C(=O)NCc2ccccc2)[nH]n1,/,.,/,-89
CN(C)S(=O)(=O)N(CC(=O)N1CCOCC1)c1ccccc1,.,.,.,-52
Cc1sc2ncnc(NC3CCN(Cc4ccccc4)CC3)c2c1C,.,.,.,-74.9
Cc1ccc(CN2C(=O)C(CC(C)C)Nc3ncnc(N4CCN(c5ccccn5)CC4)c32)cc1 (stereo not drawn),.,.,.,-88
Cc1ccc(NC(=O)N2CCCC(c3ccccc3)C2)cc1 (stereo not drawn),.,34,.,.
COc1cc(CNc2ccc3[nH]c(=O)[nH]c3c2)cc(Cl)c1OCc1ccc(F)cc1,/,.,/,/
CCn1nc(C)cc1-c1nnc(Sc2ncc([N+](=O)[O-])s2)n1C,.,.,.,-117
CC1CCN(CC(=O)NNC(=O)c2cccc(Br)c2)CC1,.,.,.,-50
CN(C)CC#CCC(O)(c1ccccc1)c1ccccc1,.,.,.,.
CCCN(CCC)CCCNC(=O)c1ccc2c(c1)N(CC)C(=O)c1ccccc1S2=O (stereo not drawn),.,.,.,-93
O=C(NCCN1CCC(n2c(=O)[nH]c3ccccc32)CC1)c1ccc(C(F)(F)F)cc1C(F)(F)F,/,.,/,-92
COC(=O)c1ccc(NC(=O)c2cn(-c3ccccc3)nc2-c2ccncc2)cc1,.,.,.,-67.2
COc1ccc(C2C3C=CCC(c4cccc(/C=C/c5ccccc5)c4)C3C(=O)N2Cc2ccccc2)cc1Cl (stereo not drawn),.,/,/,/
CCCNC(=O)C1(C)CCCN(Cc2cc3ccccc3o2)C1 (stereo not drawn),/,.,/,.
Brc1ccc(CNCCCSc2ncccn2)cc1,.,.,.,-77.1
Cc1cc(C)cc(Cn2ncc(Cl)c(Cl)c2=O)c1,.,.,.,-59
SMILES,Giardia kill,D3 ag,B2AR arrestin,DRD3 antagonist
COC(=O)CNc1nc(Cl)nc(Nc2ccc(Cl)cc2)n1,.,.,.,.
COc1ccc(CNc2ccccc2C(=O)NCc2ccccc2)cc1COc1ccc(NC(C)=O)cc1,.,/,/,/
O=C(NCc1cc(Cl)cc(Cl)c1)c1ccc2sc([C@@H]3O[C@H](CO)[C@H](O)[C@H](O)[C@H]3O)nc2c1,/,.,/,.
CCOC(=O)C1(CCc2ccccc2)CCN(Cc2ccc(C(=O)OC)cc2)CC1,.,.,.,-69
CCN(CC)CC#CCC(O)(c1ccccc1)c1ccc(Br)cc1 (stereo not drawn),.,.,.,.
CCN1CCN(c2ccc(NC(=O)COc3ccccc3Cl)cc2)CC1,.,.,.,-63.9
CCCCCCCCCc1ccc(OCCOCCO)cc1,/,.,/,/
COc1ccc2oc(-c3ccco3)cc(=O)c2c1,.,.,.,.
Cc1cccc(C)c1OCC(=O)N/N=C/c1ccc2c(c1)OCO2,.,.,.,.
COC(=O)c1ccc(Nc2ccc3nonc3c2[N+](=O)[O-])cc1,-92.6,.,.,.
Cc1ccc(S(=O)(=O)c2cnc(SCC(=O)Nc3ccccc3C(F)(F)F)[nH]c2=O)cc1C,/,.,/,/
CCNS(=O)(=O)c1ccc(CCC(=O)N2CCc3ccccc3C2)cc1,.,.,.,-72
Clc1ccc(CNCCCSc2ncccn2)cc1,.,.,.,-78.4
CCC(CC)C(=O)Nc1ccc(OCc2cc(=O)n3c4c(sc3n2)CCCC4)cc1,/,.,/,/
